{
  "source": "PubChem BioAssay (NCATS)",
  "note": "Results filed as inconclusive are left out. Where a call stands in place of a potency, no number is given. Activity calls are given as the source filed them. The call rests on the fitted dose curve; in most records, active means well fitted inhibition curve with a large enough effect; inconclusive means small, poorly fitted or top-dose-only effect; inactive means flat fitted curve, though single readings scatter.",
  "data": [
    {"molecular_target": "Phospholipid hydroperoxide glutathione peroxidase GPX4 (Homo sapiens) (UniProt P36969)", "sequence (P36969 whole entry, looked up)": "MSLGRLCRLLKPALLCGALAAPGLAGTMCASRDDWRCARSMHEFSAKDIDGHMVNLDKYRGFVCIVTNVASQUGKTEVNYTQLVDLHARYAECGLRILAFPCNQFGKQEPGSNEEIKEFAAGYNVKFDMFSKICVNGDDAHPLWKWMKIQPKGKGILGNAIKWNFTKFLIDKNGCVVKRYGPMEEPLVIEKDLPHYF", "assay": "Primary qHTS Assay for Inhibitors of Recombinant Selenoprotein Glutathione Peroxidase 4 (GPX4) (AID 1845192); further: nearly all actives have a fitted effect of over 65% in size", "conditions": "recombinant GPX4, GR-coupled NADPH fluorescence, 15 min; series mostly up to 50 µM", "summary_of_the_method": "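GR-coupled readout: 100 nM GR, 1 mM GSH, 0.5 mM NADPH; NADPH fluorescence (ex 340/em 450 nm) read at t=0 and after 15 min RT. GPX4 200 nM, preincubated 30 min with compound; substrate 0.5 mM CHP.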", "values": [
      {"compound": "CCOCCn1c(N2CCCN(C)CC2)nc2ccccc21", "Potency": "inactive"},
      {"compound": "NS(=O)(=O)Cc1noc2ccccc12", "Potency": "inactive"},
      {"compound": "CCCCC(CC)COC(=O)/C=C/c1ccc(OC)cc1", "note": "(centres undefined)", "Potency": "inactive"},
      {"compound": "Nc1nc(Cl)nc2c1ncn2[C@@H]1O[C@H](CO)[C@@H](O)[C@@H]1F", "Potency": "inactive"},
      {"compound": "CC[N+](C)(CC)CCOC(=O)C(O)(c1ccccc1)C1CCCCC1", "note": "(centres undefined)", "Potency": "inactive"},
      {"compound": "O=c1[nH]c(=O)n([C@H]2C[C@H](O)[C@@H](CO)O2)cc1F", "Potency": "inactive"},
      {"compound": "O[C@@H](c1cc(C(F)(F)F)nc2c(C(F)(F)F)cccc12)[C@H]1CCCCN1", "Potency": "inactive"},
      {"compound": "CCOC(=O)Nc1ccc2c(c1)N(C(=O)CCN1CCOCC1)c1ccccc1S2", "Potency": "inactive"},
      {"compound": "C/C=C/c1ccc(O)c(OC)c1", "Potency": "inactive"},
      {"compound": "CCCCc1cc2ccccc2c(OCCN(C)C)n1", "Potency": "inactive"},
      {"compound": "OC1C(O)C(O)C(O)C(O)C1O", "note": "(centres undefined)", "Potency": "inactive"},
      {"compound": "COc1ccc(CN(CCN(C)C)c2ncccn2)cc1", "Potency": "inactive"},
      {"compound": "NC(=O)C1(N2CCCCC2)CCN(CCCC(=O)c2ccc(F)cc2)CC1", "Potency": "inactive"},
      {"compound": "CC(=O)OCC(=O)[C@H]1CC[C@H]2[C@@H]3CCC4=CC(=O)CC[C@]4(C)[C@H]3CC[C@]12C", "Potency": "inactive"},
      {"compound": "CCN1CCN(C(=O)N[C@@H](C(=O)N[C@@H]2C(=O)N3C(C(=O)O)=C(CSc4nnnn4C)CS[C@H]23)c2ccc(O)cc2)C(=O)C1=O", "Potency": "inactive"},
      {"compound": "CN1CCC(OC(c2ccccc2)c2ccccc2)CC1", "Potency": "inactive"},
      {"compound": "C[N+]1(CC2COC(c3ccccc3)(C3CCCCC3)O2)CCCCC1", "note": "(centres undefined)", "Potency": "inactive"},
      {"compound": "C[C@@H](O)[C@H]1C(=O)N2C(C(=O)O)=C(S[C@@H]3CN[C@H](CNS(N)(=O)=O)C3)[C@H](C)[C@H]12", "Potency": "inactive"},
      {"compound": "CC(=O)O[C@H]1C[C@@H]2CC[C@@H]3[C@H](CC[C@@]4(C)[C@H]3C[C@H]([N+]3(C)CCCCC3)[C@@H]4OC(C)=O)[C@@]2(C)C[C@@H]1N1CCCCC1", "Potency": "inactive"},
      {"compound": "CC(=O)Nc1ccc(CC(=O)O)cc1", "Potency": "inactive"},
      {"compound": "O=C(Nc1ccc([N+](=O)[O-])cc1)Nc1ccc([N+](=O)[O-])cc1", "Potency": "inactive"},
      {"compound": "CC(C)Cc1ccc(CC(=O)O)cc1", "Potency": "inactive"},
      {"compound": "O=C(Nc1cccc(C2=NCCN2)c1)Nc1cccc(C2=NCCN2)c1", "Potency": "inactive"},
      {"compound": "C#C[C@]1(O)CC[C@H]2[C@@H]3CCC4=CC(=O)CC[C@@H]4[C@H]3CC[C@@]21CC", "Potency": "inactive"},
      {"compound": "C=CCN1CCc2nc(N)sc2CC1", "Potency": "inactive"},
      {"compound": "Cc1ccccc1OCC(O)CO", "note": "(centres undefined)", "Potency": "inactive"},
      {"compound": "CCN(CC)CCOc1ccccc1C(=O)CCc1ccccc1", "Potency": "inactive"},
      {"compound": "CN(Cc1ccc(C(C)(C)C)cc1)Cc1cccc2ccccc12", "Potency": "inactive"},
      {"compound": "O=C(Oc1cccc2cccnc12)c1ccccc1", "Potency": "inactive"},
      {"compound": "NS(=O)(=O)c1cc(C(=O)O)cc(N2CCCC2)c1Oc1ccccc1", "Potency": "inactive"},
      {"compound": "COc1ccc(C(Cl)=C(c2ccc(OC)cc2)c2ccc(OC)cc2)cc1", "Potency": "inactive"},
      {"compound": "CCCCCCCCCCCCSCCOCCO", "Potency": "inactive"},
      {"compound": "CCN(CC)CCOC(=O)C1(c2ccccc2)CCCC1", "Potency": "inactive"},
      {"compound": "CCCCC(CC)COC(=O)c1ccc(N(C)C)cc1", "note": "(centres undefined)", "Potency": "inactive"},
      {"compound": "CCCCNc1ccc(C(=O)OCCOCCOCCOCCOCCOCCOCCOCCOCCOC)cc1", "Potency": "inactive"},
      {"compound": "CN1CCN(C2=Nc3ccccc3Sc3ccc(Cl)cc32)CC1", "Potency": "inactive"},
      {"compound": "CN(C)CCN1C(=O)c2ccccc2N(C)c2ccccc21", "Potency": "inactive"},
      {"compound": "C#C[C@]1(OC(C)=O)CC[C@H]2[C@@H]3CCC4=C/C(=N/O)CC[C@@H]4[C@H]3CC[C@@]21CC", "Potency": "inactive"},
      {"compound": "CC[C@H](c1ccc(O)cc1)[C@@H](CC)c1ccc(O)cc1", "Potency": "inactive"}
    ]}
  ]
}
